# Results taken from article PMC7862700, “An all-to-all approach to the identification of sequence-specific readers for epigenetic DNA modifications on cytosine”.
# Key:
# Assay in all cases: DAPPL (digital affinity profiling via proximity ligation, sequencing); 10 mM Tris-HCl pH 7.5, 50 mM NaCl, 1 mM DTT, 4% glycerol, room temperature, 30 min; GST-TFs on glutathione beads, 16-mer random dsDNA library, 0.1% formaldehyde crosslink after washing; high values mean tight binding
# FLI1 = target: T1, FLI1 (Homo sapiens, UniProt Q01543 1-452); settings: protein: recombinant; tags: N-terminal GST; dsDNA, one strand shown
# T1 sequence: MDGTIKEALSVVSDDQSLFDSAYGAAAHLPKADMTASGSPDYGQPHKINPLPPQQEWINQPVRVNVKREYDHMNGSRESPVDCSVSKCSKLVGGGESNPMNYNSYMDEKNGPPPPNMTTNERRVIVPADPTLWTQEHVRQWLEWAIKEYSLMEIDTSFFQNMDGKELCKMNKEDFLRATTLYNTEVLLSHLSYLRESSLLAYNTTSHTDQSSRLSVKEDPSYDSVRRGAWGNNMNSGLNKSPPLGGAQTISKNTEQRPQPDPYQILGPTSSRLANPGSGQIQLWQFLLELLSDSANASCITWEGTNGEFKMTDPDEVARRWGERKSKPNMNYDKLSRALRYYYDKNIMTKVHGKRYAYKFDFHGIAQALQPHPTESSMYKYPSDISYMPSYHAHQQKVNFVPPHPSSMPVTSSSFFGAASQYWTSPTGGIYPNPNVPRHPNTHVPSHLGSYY
# How it was run: (§1)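 A tag-only sample was pooled with DNA-barcoded human transcription factors that had been expressed in yeast as GST fusions and captured on glutathione beads. The pools were incubated for 30 min at room temperature with 200 nmole of a random double-stranded 16-mer DNA library in Tris/NaCl/DTT/glycerol buffer, then washed, crosslinked with 0.1% formaldehyde, proximity-ligated (BsaI/T4 ligase, 1 h, 37 °C), PCR-amplified and sequenced on an Illumina NextSeq500. Binding signal is each hexamer's read frequency for a factor divided by its frequency for the tag-only sample.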
# ELK1 = target: T2, ELK1 (Homo sapiens, UniProt P19419 1-428); settings: protein: recombinant; tags: N-terminal GST; dsDNA, one strand shown
# T2 sequence: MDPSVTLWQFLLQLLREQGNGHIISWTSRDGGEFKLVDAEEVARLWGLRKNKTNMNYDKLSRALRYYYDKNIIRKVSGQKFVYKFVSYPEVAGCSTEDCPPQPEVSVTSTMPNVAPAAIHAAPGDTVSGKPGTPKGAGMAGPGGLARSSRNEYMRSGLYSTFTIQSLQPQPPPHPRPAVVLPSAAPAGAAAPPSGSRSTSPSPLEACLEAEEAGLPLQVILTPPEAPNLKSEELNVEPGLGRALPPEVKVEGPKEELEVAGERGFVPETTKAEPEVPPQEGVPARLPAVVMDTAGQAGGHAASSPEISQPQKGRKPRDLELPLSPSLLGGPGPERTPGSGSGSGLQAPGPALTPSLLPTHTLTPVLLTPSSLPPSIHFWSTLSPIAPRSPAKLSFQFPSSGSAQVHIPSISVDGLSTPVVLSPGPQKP
# How it was run: as §1
# GABPA = target: T3, GABPA (Homo sapiens, UniProt Q06546 1-454); settings: protein: recombinant; tags: N-terminal GST; dsDNA, one strand shown
# T3 sequence: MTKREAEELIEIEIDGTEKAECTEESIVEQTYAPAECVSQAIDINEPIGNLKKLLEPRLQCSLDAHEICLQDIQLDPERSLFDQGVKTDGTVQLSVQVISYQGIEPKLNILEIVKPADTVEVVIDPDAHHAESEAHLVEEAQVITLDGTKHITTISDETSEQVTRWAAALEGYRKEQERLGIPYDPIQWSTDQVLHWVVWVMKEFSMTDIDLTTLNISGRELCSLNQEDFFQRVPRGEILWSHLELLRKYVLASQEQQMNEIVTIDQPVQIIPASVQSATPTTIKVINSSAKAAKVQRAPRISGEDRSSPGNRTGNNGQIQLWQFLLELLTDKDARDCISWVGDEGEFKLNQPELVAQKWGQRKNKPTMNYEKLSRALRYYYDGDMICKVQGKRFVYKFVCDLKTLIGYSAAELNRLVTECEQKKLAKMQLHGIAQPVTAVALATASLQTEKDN
# How it was run: as §1
# ERG = target: T4, ERG (Homo sapiens, UniProt P11308 1-479); settings: protein: recombinant; tags: N-terminal GST; dsDNA, one strand shown
# T4 sequence: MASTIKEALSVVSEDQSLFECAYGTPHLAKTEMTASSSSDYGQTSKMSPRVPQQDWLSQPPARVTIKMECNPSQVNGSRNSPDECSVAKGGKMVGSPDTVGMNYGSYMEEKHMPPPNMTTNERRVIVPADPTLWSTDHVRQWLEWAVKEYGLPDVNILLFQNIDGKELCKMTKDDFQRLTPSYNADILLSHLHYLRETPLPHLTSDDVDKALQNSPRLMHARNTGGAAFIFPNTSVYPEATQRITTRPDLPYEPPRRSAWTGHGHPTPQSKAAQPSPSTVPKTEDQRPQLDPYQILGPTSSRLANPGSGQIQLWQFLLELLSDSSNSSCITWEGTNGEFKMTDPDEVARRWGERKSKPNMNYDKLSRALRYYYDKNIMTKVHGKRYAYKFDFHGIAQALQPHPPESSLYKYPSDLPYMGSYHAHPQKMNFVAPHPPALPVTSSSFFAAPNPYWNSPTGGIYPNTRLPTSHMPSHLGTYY
# How it was run: as §1
# ELF1 = ELF1 (Homo sapiens, UniProt P32519 1-619); settings: protein: recombinant; tags: N-terminal GST; dsDNA, one strand shown
# How it was run: as §1
# EHF = target: T5, EHF (Homo sapiens, UniProt Q9NZC4 1-300); settings: protein: recombinant; tags: N-terminal GST; dsDNA, one strand shown
# T5 sequence: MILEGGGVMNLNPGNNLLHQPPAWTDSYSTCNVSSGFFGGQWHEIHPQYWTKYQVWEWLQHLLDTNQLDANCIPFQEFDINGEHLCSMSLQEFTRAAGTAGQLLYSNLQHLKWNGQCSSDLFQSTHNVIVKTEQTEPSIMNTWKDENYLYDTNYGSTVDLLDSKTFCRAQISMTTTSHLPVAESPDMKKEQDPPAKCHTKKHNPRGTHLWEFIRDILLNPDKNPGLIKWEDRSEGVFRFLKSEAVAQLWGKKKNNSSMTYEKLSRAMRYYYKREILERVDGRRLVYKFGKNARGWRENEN
# How it was run: as §1
# SPI1 = SPI1 (Homo sapiens, UniProt P17947 1-270); settings: protein: recombinant; tags: N-terminal GST; dsDNA, one strand shown
# How it was run: as §1
# SPIB = SPIB (Homo sapiens, UniProt Q01892 1-262); settings: protein: recombinant; tags: N-terminal GST; dsDNA, one strand shown
# How it was run: as §1
# ELK3 = target: T6, ELK3 (Homo sapiens, UniProt P41970 1-407); settings: protein: recombinant; tags: N-terminal GST; dsDNA, one strand shown
# T6 sequence: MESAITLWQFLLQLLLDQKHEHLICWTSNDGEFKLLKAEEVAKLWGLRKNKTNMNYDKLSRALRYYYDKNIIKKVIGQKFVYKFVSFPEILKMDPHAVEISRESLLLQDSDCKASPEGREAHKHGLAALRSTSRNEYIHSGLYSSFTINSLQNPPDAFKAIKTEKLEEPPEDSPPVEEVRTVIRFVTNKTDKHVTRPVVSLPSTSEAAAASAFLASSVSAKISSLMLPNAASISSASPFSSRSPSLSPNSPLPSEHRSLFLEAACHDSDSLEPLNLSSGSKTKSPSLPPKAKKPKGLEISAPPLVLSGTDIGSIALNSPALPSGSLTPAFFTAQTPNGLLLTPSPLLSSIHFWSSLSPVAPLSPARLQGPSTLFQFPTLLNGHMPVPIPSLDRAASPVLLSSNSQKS
# How it was run: as §1
# FEV = target: T7, FEV (Homo sapiens, UniProt Q99581 1-238); settings: protein: recombinant; tags: N-terminal GST; dsDNA, one strand shown
# T7 sequence: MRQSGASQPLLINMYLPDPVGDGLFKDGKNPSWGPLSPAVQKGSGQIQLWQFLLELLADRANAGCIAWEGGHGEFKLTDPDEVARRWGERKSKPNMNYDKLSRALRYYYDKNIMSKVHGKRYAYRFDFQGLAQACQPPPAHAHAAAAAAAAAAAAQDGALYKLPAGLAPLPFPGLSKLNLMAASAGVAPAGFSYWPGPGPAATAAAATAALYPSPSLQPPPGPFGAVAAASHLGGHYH
# How it was run: as §1
# ETV5 = ETV5 (Homo sapiens, UniProt P41161 1-510); settings: protein: recombinant; tags: N-terminal GST; dsDNA, one strand shown
# How it was run: as §1
# HSF1 = HSF1 (Homo sapiens, UniProt Q00613 1-529); settings: protein: recombinant; tags: N-terminal GST; chain copies: 3; dsDNA, one strand shown
# How it was run: as §1
# SPIC = target: T8, SPIC (Homo sapiens, UniProt Q8N5J4 1-248); settings: protein: recombinant; tags: N-terminal GST; dsDNA, one strand shown
# T8 sequence: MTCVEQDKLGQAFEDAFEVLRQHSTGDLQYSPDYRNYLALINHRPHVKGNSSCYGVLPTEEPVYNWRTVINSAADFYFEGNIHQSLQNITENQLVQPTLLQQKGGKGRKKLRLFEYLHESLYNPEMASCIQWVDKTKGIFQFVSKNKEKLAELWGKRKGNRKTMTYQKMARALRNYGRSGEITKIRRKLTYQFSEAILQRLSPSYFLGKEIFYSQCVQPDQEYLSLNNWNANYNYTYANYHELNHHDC
# How it was run: as §1
# ELF4 = ELF4 (Homo sapiens, UniProt Q99607 1-663); settings: protein: recombinant; tags: N-terminal GST; dsDNA, one strand shown
# How it was run: as §1
# ELK4 = target: T9, ELK4 (Homo sapiens, UniProt P28324-2 1-405); settings: protein: recombinant; tags: N-terminal GST; dsDNA, one strand shown
# T9 sequence: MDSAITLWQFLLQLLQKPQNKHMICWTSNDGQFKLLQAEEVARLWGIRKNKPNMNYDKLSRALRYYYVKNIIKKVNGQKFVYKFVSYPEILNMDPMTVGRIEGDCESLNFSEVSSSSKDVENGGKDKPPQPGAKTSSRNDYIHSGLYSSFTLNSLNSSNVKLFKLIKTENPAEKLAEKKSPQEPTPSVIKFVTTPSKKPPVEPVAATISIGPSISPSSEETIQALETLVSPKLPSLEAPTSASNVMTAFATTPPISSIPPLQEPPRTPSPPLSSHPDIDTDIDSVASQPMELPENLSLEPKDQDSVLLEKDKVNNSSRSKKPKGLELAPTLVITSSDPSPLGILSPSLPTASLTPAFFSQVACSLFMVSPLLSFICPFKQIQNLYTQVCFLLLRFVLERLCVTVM
# How it was run: as §1
# ETV2 = target: T10, ETV2 (Homo sapiens, UniProt O00321 1-342); settings: protein: recombinant; tags: N-terminal GST; dsDNA, one strand shown
# T10 sequence: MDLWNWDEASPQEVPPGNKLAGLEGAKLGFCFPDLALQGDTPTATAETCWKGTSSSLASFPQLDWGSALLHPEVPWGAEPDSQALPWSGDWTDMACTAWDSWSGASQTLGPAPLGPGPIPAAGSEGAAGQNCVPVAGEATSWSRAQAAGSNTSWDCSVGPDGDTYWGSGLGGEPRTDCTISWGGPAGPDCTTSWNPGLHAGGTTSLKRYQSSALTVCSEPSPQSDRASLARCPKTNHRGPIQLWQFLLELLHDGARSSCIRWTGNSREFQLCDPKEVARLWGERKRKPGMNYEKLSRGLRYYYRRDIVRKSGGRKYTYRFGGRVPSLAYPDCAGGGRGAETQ
# How it was run: as §1
# ELF3 = target: T11, ELF3 (Homo sapiens, UniProt P78545 1-371); settings: protein: recombinant; tags: N-terminal GST; dsDNA, one strand shown
# T11 sequence: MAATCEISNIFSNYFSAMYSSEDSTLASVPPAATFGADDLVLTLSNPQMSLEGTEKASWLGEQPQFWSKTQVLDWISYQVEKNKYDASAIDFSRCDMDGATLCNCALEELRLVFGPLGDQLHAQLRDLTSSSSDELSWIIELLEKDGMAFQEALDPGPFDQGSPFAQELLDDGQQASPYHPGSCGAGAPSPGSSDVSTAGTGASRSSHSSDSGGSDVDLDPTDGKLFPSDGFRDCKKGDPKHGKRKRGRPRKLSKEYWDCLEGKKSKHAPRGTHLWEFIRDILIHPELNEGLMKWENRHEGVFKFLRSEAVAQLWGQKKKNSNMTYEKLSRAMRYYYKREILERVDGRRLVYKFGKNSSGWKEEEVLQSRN
# How it was run: as §1
# CRX = CRX (Homo sapiens, UniProt O43186 1-299); settings: protein: recombinant; tags: N-terminal GST; dsDNA, one strand shown
# How it was run: as §1
# ETV1 = ETV1 (Homo sapiens, UniProt P50549 1-477); settings: protein: recombinant; tags: N-terminal GST; dsDNA, one strand shown
# How it was run: as §1
# Sequence of ETV5 (P41161 whole entry): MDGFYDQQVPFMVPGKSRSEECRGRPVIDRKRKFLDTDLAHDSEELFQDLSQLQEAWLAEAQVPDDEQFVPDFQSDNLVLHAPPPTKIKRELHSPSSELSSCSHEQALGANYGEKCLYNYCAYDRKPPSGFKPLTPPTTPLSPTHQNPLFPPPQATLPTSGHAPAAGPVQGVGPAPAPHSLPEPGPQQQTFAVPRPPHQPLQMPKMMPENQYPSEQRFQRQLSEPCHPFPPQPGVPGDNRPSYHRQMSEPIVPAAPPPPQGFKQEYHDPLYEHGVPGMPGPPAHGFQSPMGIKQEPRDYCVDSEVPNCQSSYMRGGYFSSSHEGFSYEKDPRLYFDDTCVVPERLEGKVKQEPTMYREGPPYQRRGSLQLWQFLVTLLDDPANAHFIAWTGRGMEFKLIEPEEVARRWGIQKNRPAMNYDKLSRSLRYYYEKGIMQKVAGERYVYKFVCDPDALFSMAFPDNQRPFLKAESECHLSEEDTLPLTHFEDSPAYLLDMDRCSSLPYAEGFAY
# Sequence of ETV1 (P50549 whole entry): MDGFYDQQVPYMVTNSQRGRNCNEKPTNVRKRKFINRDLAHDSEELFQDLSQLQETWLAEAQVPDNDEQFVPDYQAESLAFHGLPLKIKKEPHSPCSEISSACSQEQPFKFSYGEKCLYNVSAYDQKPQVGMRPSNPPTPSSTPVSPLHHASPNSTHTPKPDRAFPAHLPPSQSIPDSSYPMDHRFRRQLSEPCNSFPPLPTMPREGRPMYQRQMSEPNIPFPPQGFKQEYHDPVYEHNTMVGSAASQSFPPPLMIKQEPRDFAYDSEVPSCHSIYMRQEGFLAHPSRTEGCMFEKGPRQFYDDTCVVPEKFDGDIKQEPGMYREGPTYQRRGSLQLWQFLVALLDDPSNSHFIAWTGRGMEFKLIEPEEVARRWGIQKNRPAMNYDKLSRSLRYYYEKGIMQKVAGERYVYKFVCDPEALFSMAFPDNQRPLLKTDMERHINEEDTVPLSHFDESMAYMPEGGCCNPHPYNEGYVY
# Sequence of ELF4 (Q99607 whole entry): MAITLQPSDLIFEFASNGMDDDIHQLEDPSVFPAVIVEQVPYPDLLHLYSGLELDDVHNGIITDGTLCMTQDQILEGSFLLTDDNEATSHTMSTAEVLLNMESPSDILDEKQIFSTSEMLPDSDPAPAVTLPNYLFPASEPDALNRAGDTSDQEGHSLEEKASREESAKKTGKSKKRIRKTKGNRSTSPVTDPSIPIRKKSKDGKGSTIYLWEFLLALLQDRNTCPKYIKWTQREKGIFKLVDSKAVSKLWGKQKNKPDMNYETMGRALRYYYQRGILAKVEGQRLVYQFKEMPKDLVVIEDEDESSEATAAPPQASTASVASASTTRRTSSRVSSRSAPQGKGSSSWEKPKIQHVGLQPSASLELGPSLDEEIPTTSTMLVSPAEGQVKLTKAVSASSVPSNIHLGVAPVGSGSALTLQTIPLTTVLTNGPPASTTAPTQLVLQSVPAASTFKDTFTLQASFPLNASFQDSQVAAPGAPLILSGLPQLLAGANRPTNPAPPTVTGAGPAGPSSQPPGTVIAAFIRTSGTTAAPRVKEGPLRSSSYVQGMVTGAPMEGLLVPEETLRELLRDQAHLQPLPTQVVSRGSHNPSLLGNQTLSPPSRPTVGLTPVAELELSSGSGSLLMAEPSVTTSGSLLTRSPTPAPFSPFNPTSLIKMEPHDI
# Sequence of ELF1 (P32519 whole entry): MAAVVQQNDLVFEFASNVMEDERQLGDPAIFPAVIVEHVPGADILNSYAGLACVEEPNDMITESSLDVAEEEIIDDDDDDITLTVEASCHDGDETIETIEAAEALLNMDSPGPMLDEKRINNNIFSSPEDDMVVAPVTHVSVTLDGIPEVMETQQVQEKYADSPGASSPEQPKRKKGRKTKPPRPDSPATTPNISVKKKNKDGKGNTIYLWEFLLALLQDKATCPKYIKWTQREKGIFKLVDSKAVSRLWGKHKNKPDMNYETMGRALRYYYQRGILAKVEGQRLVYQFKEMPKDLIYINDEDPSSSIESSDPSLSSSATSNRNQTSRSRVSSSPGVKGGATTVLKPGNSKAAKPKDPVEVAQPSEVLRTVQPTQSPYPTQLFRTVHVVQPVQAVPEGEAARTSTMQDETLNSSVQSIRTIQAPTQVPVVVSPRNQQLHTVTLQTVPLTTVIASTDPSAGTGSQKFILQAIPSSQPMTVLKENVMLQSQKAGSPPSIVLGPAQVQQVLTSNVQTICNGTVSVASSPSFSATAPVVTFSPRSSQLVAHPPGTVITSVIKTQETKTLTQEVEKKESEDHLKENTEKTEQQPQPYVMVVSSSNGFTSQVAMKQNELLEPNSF
# Sequence of SPIB (Q01892 whole entry): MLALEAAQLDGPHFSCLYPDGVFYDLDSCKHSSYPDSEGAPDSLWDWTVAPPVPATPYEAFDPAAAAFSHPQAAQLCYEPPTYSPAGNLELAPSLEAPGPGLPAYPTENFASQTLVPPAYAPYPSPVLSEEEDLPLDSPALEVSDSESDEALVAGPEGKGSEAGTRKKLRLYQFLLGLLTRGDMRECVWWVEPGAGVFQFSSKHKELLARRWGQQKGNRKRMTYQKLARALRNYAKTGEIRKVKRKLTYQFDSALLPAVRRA
# Sequence of HSF1 (Q00613 whole entry): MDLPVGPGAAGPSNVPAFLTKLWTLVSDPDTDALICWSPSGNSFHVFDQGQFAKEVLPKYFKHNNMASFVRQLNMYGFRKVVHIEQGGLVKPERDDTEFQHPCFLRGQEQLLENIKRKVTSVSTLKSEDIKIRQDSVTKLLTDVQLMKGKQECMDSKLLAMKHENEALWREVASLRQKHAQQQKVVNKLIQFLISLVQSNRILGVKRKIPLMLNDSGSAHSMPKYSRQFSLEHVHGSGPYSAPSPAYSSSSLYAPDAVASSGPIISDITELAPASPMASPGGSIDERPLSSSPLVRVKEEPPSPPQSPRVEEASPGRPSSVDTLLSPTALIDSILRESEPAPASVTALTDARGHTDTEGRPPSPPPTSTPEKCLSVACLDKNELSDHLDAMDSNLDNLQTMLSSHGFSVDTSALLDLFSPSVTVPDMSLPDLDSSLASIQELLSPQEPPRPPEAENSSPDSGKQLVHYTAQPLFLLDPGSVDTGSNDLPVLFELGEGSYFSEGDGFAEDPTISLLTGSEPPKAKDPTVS
# Sequence of CRX (O43186 whole entry): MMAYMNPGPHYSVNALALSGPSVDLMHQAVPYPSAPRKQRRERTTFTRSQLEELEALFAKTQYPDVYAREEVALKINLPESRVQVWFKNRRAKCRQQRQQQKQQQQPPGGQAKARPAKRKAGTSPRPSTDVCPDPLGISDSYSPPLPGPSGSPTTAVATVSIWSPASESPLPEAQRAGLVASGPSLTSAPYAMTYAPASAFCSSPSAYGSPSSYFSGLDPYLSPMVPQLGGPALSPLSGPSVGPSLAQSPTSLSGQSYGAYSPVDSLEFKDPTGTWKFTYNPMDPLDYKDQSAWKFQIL
sequence,measurement,setting,value
ATCGAT,binding signal,FLI1,"1.16 fold enrichment (6-mer frequency, TF over GST control)"
same,binding signal,ELK1,"1.1 fold enrichment (6-mer frequency, TF over GST control)"
same,binding signal,GABPA,"1.19 fold enrichment (6-mer frequency, TF over GST control)"
same,binding signal,ERG,"1.15 fold enrichment (6-mer frequency, TF over GST control)"
same,binding signal,ELF1,"1.15 fold enrichment (6-mer frequency, TF over GST control)"
same,binding signal,EHF,"1.19 fold enrichment (6-mer frequency, TF over GST control)"
same,binding signal,SPI1,"1.21 fold enrichment (6-mer frequency, TF over GST control)"
same,binding signal,SPIB,"1.12 fold enrichment (6-mer frequency, TF over GST control)"
same,binding signal,ELK3,"1.1 fold enrichment (6-mer frequency, TF over GST control)"
same,binding signal,FEV,"1.02 fold enrichment (6-mer frequency, TF over GST control)"
same,binding signal,ETV5,"1.17 fold enrichment (6-mer frequency, TF over GST control)"
same,binding signal,HSF1,"1.26 fold enrichment (6-mer frequency, TF over GST control)"
same,binding signal,SPIC,"1.2 fold enrichment (6-mer frequency, TF over GST control)"
same,binding signal,ELF4,"1.17 fold enrichment (6-mer frequency, TF over GST control)"
same,binding signal,ELK4,"1.23 fold enrichment (6-mer frequency, TF over GST control)"
same,binding signal,ETV2,"1.08 fold enrichment (6-mer frequency, TF over GST control)"
same,binding signal,ELF3,"1.19 fold enrichment (6-mer frequency, TF over GST control)"
same,binding signal,CRX,"1.25 fold enrichment (6-mer frequency, TF over GST control)"
same,binding signal,ETV1,"1.07 fold enrichment (6-mer frequency, TF over GST control)"
